Data as given in PubChem BioAssay.
Active and inactive are the calls of the source. Rule as the data show it: active = fold change permeability below about 0.7 or above about 1.3; inactive = in between.

Experiment: modulators of brain endothelial barrier permeability, primary screen, cell-based, FITC-avidin fluorescence, HTS (AID 1963498); also: test concentration not given here
Conditions: actives lie on both sides

SMILES | fold change permeability
C[N+]1(C)CCC(OC(=O)C(c2ccccc2)c2ccccc2)CC1 | 1.6 (active)
CN1C2CCC1CC(OC(c1ccccc1)c1ccccc1N)C2 (stereo not given) | 1.1 (inactive)
CNCCc1c[nH]c2ccc(O)cc12 | 0.8 (inactive)
NCCc1c[nH]c2ccc(O)cc12 | 1 (inactive)
CC1OC(C[N+](C)(C)C)CC1O (stereo not given) | 0.9 (inactive)
NCCc1c[nH]c2ccc(C(N)=O)cc12 | 1 (inactive)
NNC(=O)c1ccc(O)cc1 | 0.8 (inactive)
CC[C@@H](C(N)=O)N1CCCC1=O | 0.9 (inactive)
NC(=O)CN1CC(O)CC1=O (stereo not given) | 0.8 (inactive)
N=C(N)c1ccc(CS(=O)(=O)F)cc1 | 1.2 (inactive)
O=C(N[C@H]1CN2CCC1CC2)c1c[nH]c2ccsc2c1=O | 0.9 (inactive)
NC(=O)c1cc(N2CC2)c([N+](=O)[O-])cc1[N+](=O)[O-] | 1 (inactive)
COC(=O)[C@@H](N)CCCN=C(N)N[N+](=O)[O-] | 0.9 (inactive)
CN1CCC(c2c[nH]c3ccc(O)cc23)CC1 | 1 (inactive)
CN1C(=O)CCS(=O)(=O)C1c1ccc(Cl)cc1 (stereo not given) | 1.3 (active)
C[N+](C)(C)CC(=O)O | 1 (inactive)
CCCN(CCC)C1CCc2cccc(O)c2C1 (stereo not given) | 1 (inactive)
CC(C)NC(C)Cc1ccc(I)cc1 (stereo not given) | 1.8 (active)

SMILES | fold change permeability
Nc1ccc(CCN2CCN(c3cccc(C(F)(F)F)c3)CC2)cc1 | 1.8 (active)
COc1ccc(C(CN(C)C)C2(O)CCCCC2)cc1 (stereo not given) | 1 (inactive)
NC(=O)COc1c(F)cc(SCCNS(=O)(=O)c2ccccc2)cc1F | 0.9 (inactive)
O=C(CCCN1CCC2(CC1)C(=O)NCN2c1ccccc1)c1ccc(F)cc1 | 1 (inactive)
CC(C)(C)c1cc(C(C)(C)C)c2c(c1)C(O)(C(F)(F)F)C(=O)O2 (stereo not given) | 1.2 (inactive)
CCCCc1ccc(C(=O)O)nc1 | 0.8 (inactive)
c1ccc2sc(C3(N4CCCCC4)CCCCC3)cc2c1 | 1 (inactive)
Cc1c(F)cccc1[C@H]1COC(N)=N1 | 1 (inactive)
CC(C)(O)[C@@H]1C2OC(=O)C1[C@]1(O)C[C@H]3O[C@]34C(=O)O[C@H]2[C@]14C (stereo not given in full) (tested in a mixture with another compound) | 1.1 (inactive)
Oc1ccc2c3c1O[C@H]1c4[nH]c5ccccc5c4C[C@@]4(O)[C@@H](C2)N(CC2CC2)CC[C@]314 | 1 (inactive)
COc1ccc(C(=O)N2CCCC2=O)cc1 | 1 (inactive)
Cc1ccc2c(c1)C1(CCN(CCc3nc(-c4ccccc4)oc3C)CC1)OC(=O)N2 | 1 (inactive)
CN1C[C@H](CNC(=O)OCc2ccccc2)C[C@@H]2c3cccc4c3c(cn4C)C[C@H]21 | 1.4 (active)
OCc1cnc[nH]1 | 1.1 (inactive)
COC(=O)C1=CCCN(C)C1 | 1.2 (inactive)
Clc1ccc(CO/N=C(\Cn2ccnc2)c2ccc(Cl)cc2Cl)c(Cl)c1 | 1.6 (active)
Nc1ncnc2c1ncn2[C@@H]1O[C@H](COP(=O)(O)CP(=O)(O)OP(=O)(O)O)[C@H](O)C1O (stereo not given in full) | 0.9 (inactive)
